From PubChem BioAssay
PP5 inh – blocks human protein phosphatase 5 activity; inhibition, % at 6.7 µM; AID 1987; 0.18% of 320,000 active; P53041; purified PP5c, OMFP substrate fluorescence;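 active means inhibition above the campaign's mean inhibition across all tested compounds plus 3 SD, cut at about 9.5% in these data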
PP1 counter – counter-screen for PP5 inhibitors: inhibitors of human PP1-alpha. 0.9% of 320,000 active. AID 2235. inhibition, % at 6.7 µM. purified PP1alpha, OMFP fluorescence. P62136;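 active means inhibition above the mean inhibition of all tested compounds plus 3 SD, computed separately for each screening campaign, cut at about 15% in these data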
ATG4B inh – ATG4B (human) cysteine protease inhibition; ATG4B cleavage of LC3-PLA2, NBD-HPC fluorescence, 1 h; inhibition, % at 8.33 µM; 0.51% of 340,000 active; AID 504462; in the data active means inhibition above about 40%
Target sequence (Q9Y4P1 whole entry, looked up): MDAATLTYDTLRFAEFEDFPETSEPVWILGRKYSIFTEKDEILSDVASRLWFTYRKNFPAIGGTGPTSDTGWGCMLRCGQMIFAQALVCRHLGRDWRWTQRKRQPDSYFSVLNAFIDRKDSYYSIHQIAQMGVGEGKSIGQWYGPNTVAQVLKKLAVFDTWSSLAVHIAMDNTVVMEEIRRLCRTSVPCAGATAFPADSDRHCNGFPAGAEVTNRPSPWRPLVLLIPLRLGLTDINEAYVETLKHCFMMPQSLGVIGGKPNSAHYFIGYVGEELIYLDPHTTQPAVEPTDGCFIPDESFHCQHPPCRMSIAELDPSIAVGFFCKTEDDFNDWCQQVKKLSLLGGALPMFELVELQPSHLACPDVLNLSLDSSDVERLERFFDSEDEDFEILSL
Cardio protect – myocardial damage modulation in H9c2 cells | H9c2 cardiomyocytes, H2O2 injury protection, ATPLite, 2 h | 0.63% of 360,000 active | protection from H2O2 cell death, % at 20 µM;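 active means compounds giving at least 50% protection of heart cells from peroxide-induced death in the single-dose screen, raw or plate-pattern-corrected value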
PP1 confirm – confirmation of human PP1 phosphatase inhibitors. AID 2358. inhibition, % at 6.7 µM. shares compounds with PP1 counter. 52% of 1,900 active. purified PP1alpha, OMFP substrate fluorescence;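 active means mean PP1 inhibition above a set limit taken from the earlier primary screen, cut at about 15% in these data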
PP5 inh counter – PP5 phosphatase inhibition, counter-screen for PP1 inhibitors. shares compounds with PP1 counter. purified PP5c, OMFP fluorescence. inhibition, % at 6.7 µM. 4% of 1,900 active. AID 2360;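 active means mean PP5 inhibition over triplicate wells above about 9.5% taken from the earlier PP1 screen, limit read from the data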
Large screens that a line does not name were inactive (follow-up assays come after a bar, where shown). Hits are enriched below; roughly 1.9% of the tested compounds scored in any of these assays.

COc1cc(NS(=O)(=O)c2ccc(Nc3nc(-c4ccccn4)cs3)cc2)nc(OC)n1	PP1 counter 63 | PP1 confirm 71 | PP5 inh counter inactive
Cc1c(C(=O)OCC(=O)Nc2ccccc2OC(F)F)cccc1[N+](=O)[O-]	PP1 counter 23 | PP1 confirm inactive | PP5 inh counter inactive
O=C(Nc1ccc(Cl)c(-c2nc3ccccc3[nH]2)c1)c1ccc2c(c1)OCO2	none
NS(=O)(=O)c1ccc(CNC(=O)CSc2nc3ccc(Cl)cc3[nH]2)cc1	none
O=C(Nc1nc(-c2ccccn2)cs1)c1ccc2c(c1)OCCO2	PP1 counter 39 | PP1 confirm 43 | PP5 inh counter inactive
Nc1[nH]ncc1S(=O)(=O)c1ccccc1	none
CC(C)C[C@H](NC(=O)c1nc[nH]c1C(=O)NC1CCN(C(=O)OC(C)(C)C)CC1)C(=O)OC(C)(C)C	none
O=C(O)C1C2CCC(O2)C1C(=O)Nc1cccc(F)c1 (centres undefined)	PP5 inh 52, PP1 counter 55 (no result: ATG4B inh, Cardio protect) | PP1 confirm inactive | PP5 inh counter 17
CCOC(=O)c1ccc(-n2c(O)c(/C=N/NC(=O)C3COc4ccccc4O3)c3ccccc3c2=O)cc1 (centres undefined)	PP1 counter 31 | PP1 confirm 33 | PP5 inh counter inactive
Cc1ccc(C(c2ccc(C)c(C)c2)C(O)C2OC(=O)C(O)C2O)cc1C (centres undefined)	none (no result: PP5 inh, PP1 counter)
COc1ccc2c(c1)C(=O)N1[C@H]3c4cc(Br)ccc4OC[C@@H]3[C@H](c3ccccc3)[C@]1(C)C(=O)N2	none
Cc1ccc(-c2ccc(SCC(=O)Nc3cc(C)on3)nn2)cc1	none
Brc1ccc(C2=Nn3c(nnc3-c3n[nH]c4c3CCC4)SC2)cc1	PP1 counter 22 | PP1 confirm inactive | PP5 inh counter inactive
CN(C)c1ccc(N=Cc2ccco2)cc1	PP1 counter 18 | PP1 confirm inactive | PP5 inh counter inactive
COc1ccc([C@H]2C(C(=O)O)=C[C@@H](CC3CCCC3)N2S(=O)(=O)c2ccc(C)cc2)cc1OC	none (no result: PP5 inh, PP1 counter)
Cc1cn([C@H]2C[C@H](O)[C@@H](CNC(=O)c3ccccn3)O2)c(=O)[nH]c1=O	none (no result: PP5 inh, PP1 counter, ATG4B inh)
CC(C(=O)OCC(=O)Nc1ccccc1OC(F)F)N1C(=O)C2CC=CCC2C1=O (centres undefined)	none (no result: PP5 inh, PP1 counter, ATG4B inh)
CC(=O)Nc1ccc(S(=O)(=O)N2CCC(C(N)=O)(N3CCCCC3)CC2)cc1	none
O=C(O)C1CCCN1C(=O)C1CCN(S(=O)(=O)c2cccc(C(F)(F)F)c2)CC1 (centres undefined)	none (no result: PP5 inh, PP1 counter)
Cc1noc(C)c1C(=O)Nc1ccccc1C(=O)NCCc1ccccc1	PP1 counter 21 | PP1 confirm inactive | PP5 inh counter inactive
Cc1ccc(CNC(=S)Nc2ccc(OC(F)F)cc2C)cc1	none
CCCc1cc(C(=O)NC2CCCCC2)no1	none
Cc1cccc(N=NC(=S)NNc2cccc(C)c2)c1	none (no result: PP5 inh, PP1 counter)
CCOc1cc(/C=C2\SC(=Nc3ccc(CC)cc3)NC2=O)ccc1OCC(=O)O	PP1 counter 22 | PP1 confirm inactive | PP5 inh counter inactive
CCn1c(CSc2nc3ccccc3s2)nnc1SCC(=O)c1ccc(Cl)cc1	PP1 counter 22 | PP1 confirm inactive | PP5 inh counter inactive
Cc1ccc(Nc2cc(C)nn2-c2nc(C)cc(=O)[nH]2)cc1	PP1 counter 26 | PP1 confirm 20 | PP5 inh counter inactive
O=C1C=C(N2CCN(c3ccccn3)CC2)C(=O)c2c(O)ccc(O)c21	none (no result: PP5 inh, PP1 counter)
CCOC(=O)N1CCN(C(=O)C2CCN(C(=O)c3ccccc3C)CC2)CC1	none (no result: PP5 inh, PP1 counter)
C#CCN(C[C@H]1[C@H](OC(=O)NCc2ccco2)[C@H](OC(=O)NCc2ccco2)C[C@@H](C(=O)OC)[C@H]1C(=O)OC)S(=O)(=O)c1ccc(C)cc1	none (no result: PP5 inh, PP1 counter, ATG4B inh)
Oc1c(I)cc(Cl)c2cccnc12	PP1 counter 19 | PP1 confirm inactive | PP5 inh counter inactive
O=[N+]([O-])c1ccc(N2N=C(c3ccco3)CC2c2ccccc2)cc1 (centres undefined)	PP1 counter 19 | PP1 confirm inactive | PP5 inh counter inactive
COc1cc(/C=C/C(=O)Nc2nc3ccc(S(=O)(=O)NC(C)C)cc3s2)cc(OC)c1OC	PP1 counter 25 | PP1 confirm 32 | PP5 inh counter inactive
COc1ccc(OCCN2C(=O)c3ccccc3C2=O)cc1	none
CN(CC(O)CON=C1c2ccccc2-c2ccccc21)S(=O)(=O)c1ccc(Br)cc1 (centres undefined)	PP1 counter 41 | PP1 confirm inactive | PP5 inh counter inactive
CCOC(=O)C1CCc2c(ccc3ccccc23)N1CCC#N (centres undefined)	none (no result: PP5 inh, PP1 counter, ATG4B inh)
Nc1ccc(S(=O)(=O)Nc2nccc(/C=C/c3ccc(Cl)cc3Cl)n2)cc1	PP1 counter 19 | PP1 confirm 21 | PP5 inh counter inactive
O=C(O)C1C2CCC(O2)C1C(=O)Nc1ccc(F)cc1 (centres undefined)	PP5 inh 44, PP1 counter 31 | PP1 confirm inactive | PP5 inh counter inactive
NC(N)=N/N=C/c1ccc(OCc2ccc(Cl)cc2)cc1	PP1 counter 21 | PP1 confirm inactive | PP5 inh counter inactive
COCCNC(=O)CN(CCc1ccccc1)S(=O)(=O)c1ccc(Br)cc1	PP1 counter 33 | PP1 confirm inactive | PP5 inh counter inactive
CCC1C(=O)NCCN1C(=O)c1ccc2nc(Cc3cccc(Cl)c3)oc2c1 (centres undefined)	none
Cc1cccc(C(=O)Nc2sc3c(c2C(=O)O)CCCC3)c1	none
C/C(CC(=O)Nc1ccc(OCc2ccccc2)cc1)=N\NC(=O)C(=O)Nc1cccc(C)c1	PP1 counter 18 | PP1 confirm inactive | PP5 inh counter inactive
Cc1ccc(C(=O)C2=C(O)C(=O)N(CC3CCCO3)C2c2ccccc2F)o1 (centres undefined)	none
O=C(O)CCCC(=O)Nc1ccccc1SCCS(=O)(=O)c1ccc(Cl)cc1	none (no result: PP5 inh, PP1 counter)
Oc1c(Cl)cc(CN2CCOCC2)c2cccnc12	none
CCC1(c2ccccc2)NC(=O)N(CC(=O)Nc2ccc(S(=O)(=O)Nc3ncccn3)cc2)C1=O (centres undefined)	none
CCc1ccc(C(=O)CCC(=O)Nc2cccc(S(=O)(=O)N3CCCCC3)c2)cc1	none (no result: PP5 inh, PP1 counter)
Nc1cc(=O)[nH]c(SCC(=O)N2N=C(c3ccc4ccccc4c3)CC2c2ccccc2)n1 (centres undefined)	PP1 counter 21 | PP1 confirm inactive | PP5 inh counter inactive
CCc1ccccc1N1CC(C(=O)Nc2cc(C)on2)CC1=O (centres undefined)	none
O=C(NC1CCCC1)c1nc2c(nnn2Cc2cccc(Cl)c2)c(=O)[nH]1	PP1 counter 21 | PP1 confirm inactive | PP5 inh counter inactive
CCNC(=O)C1(C)CCN(C(=O)c2ccc(OC)c(OC)c2)C1 (centres undefined)	none (no result: PP5 inh, PP1 counter, ATG4B inh)
COc1ccccc1NC(=O)C(=O)N/N=C(\C)CC(=O)Nc1ccc(OCc2ccccc2)cc1	PP1 counter 19 | PP1 confirm 24 | PP5 inh counter inactive
